IDE exosite FP: exo-site inhibitors of human IDE, primary screen, biochemical, fluorescence anisotropy, probe displacement | Insulin-degrading enzyme (Homo sapiens), P14735 | purified IDE, FL-6b probe fluorescence polarization; hits give low values | AID 1259349, 2017 | hit rate 6.3% among 17,000 | z-score at 20 µM;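 active = z-score of -3 or lower, meaning strong loss of probe binding signal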;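 also: His-tagged human IDE residues 42-1019 made in E. coli with 30 nM FL-6b probe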
Target sequence (P14735 42-1019 limits assumed): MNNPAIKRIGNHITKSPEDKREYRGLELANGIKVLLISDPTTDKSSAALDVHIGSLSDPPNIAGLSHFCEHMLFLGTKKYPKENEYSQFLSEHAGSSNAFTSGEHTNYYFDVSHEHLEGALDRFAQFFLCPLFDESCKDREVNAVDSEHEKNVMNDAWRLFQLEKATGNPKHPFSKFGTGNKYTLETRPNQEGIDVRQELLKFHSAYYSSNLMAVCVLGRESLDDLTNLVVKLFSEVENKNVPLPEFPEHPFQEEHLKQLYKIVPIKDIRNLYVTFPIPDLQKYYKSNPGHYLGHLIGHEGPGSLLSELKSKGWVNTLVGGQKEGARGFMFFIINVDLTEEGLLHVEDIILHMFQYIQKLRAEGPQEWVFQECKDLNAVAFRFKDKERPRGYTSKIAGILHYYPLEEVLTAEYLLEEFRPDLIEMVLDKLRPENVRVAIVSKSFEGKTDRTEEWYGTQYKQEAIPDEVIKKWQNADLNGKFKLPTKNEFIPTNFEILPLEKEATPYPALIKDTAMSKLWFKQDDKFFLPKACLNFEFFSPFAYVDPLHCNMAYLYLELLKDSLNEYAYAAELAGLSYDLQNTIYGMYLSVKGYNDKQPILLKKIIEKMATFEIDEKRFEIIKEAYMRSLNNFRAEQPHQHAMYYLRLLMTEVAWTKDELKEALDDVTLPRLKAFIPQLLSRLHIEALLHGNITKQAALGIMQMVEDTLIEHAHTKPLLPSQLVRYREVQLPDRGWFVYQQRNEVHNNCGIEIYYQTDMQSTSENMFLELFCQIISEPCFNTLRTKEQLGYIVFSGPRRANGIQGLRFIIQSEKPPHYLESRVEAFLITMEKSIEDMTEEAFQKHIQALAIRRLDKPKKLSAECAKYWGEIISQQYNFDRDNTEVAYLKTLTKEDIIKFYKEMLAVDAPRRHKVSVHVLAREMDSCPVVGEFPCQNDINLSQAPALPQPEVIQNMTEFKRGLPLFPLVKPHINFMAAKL
Numbers stand for hits; i = inactive; ! = a repeat was not active. Shown is part of a subset that was picked to be rich in hits.

SMILES	IDE exosite FP
CCS(=O)(=O)N1CCCCN2[C@H](C1)[C@@H](c1ccc(-c3ccccc3C)cc1)[C@@H]2CO	-8.8
CCNC(=O)C[C@@H]1CC[C@@H]2[C@H](COC[C@H](O)CN2C(=O)c2ccccn2)O1	i
O=C(C1CCCCC1)N1CC(=O)N2[C@H](CO)[C@H](c3ccc(C#CCc4ccccc4)cc3)[C@@H]2C1	i
CCCNC(=O)N1CC(=O)N2[C@H](CO)[C@@H](c3ccc(C#Cc4cccc(OC)c4)cc3)[C@H]2C1	i
CCCC(=O)Nc1ccc2c(c1)OC[C@@H](C)N(CC1CCOCC1)C[C@@H](C)[C@H](OC)CN(C)C2=O	i
O=C(CC1CC1)N1CC(=O)N2[C@H](CO)[C@@H](c3ccc(C#Cc4cccc(F)c4)cc3)[C@H]2C1	i
COCC(=O)N1CC(=O)N2[C@H](CO)[C@H](c3ccc(C#Cc4cccc(OC)c4)cc3)[C@@H]2C1	i
CO[C@H](CN(C)S(=O)(=O)c1ccc(F)cc1)[C@H](C)CN(Cc1ccccc1Cl)[C@@H](C)CO	i
O=C(C[C@@H]1CC[C@@H]2[C@H](COC[C@H](O)CN2S(=O)(=O)c2ccccc2F)O1)N1CCC(Cc2ccccc2)CC1	i
N#C[C@@H]1[C@H](c2ccc(C#Cc3ccccc3F)cc2)[C@H](CO)N1C(=O)C1CCOCC1	-6.4
COc1cccc(C#Cc2ccc([C@@H]3[C@@H](CO)N4C(=O)CN(C(=O)Cc5ccccc5)C[C@H]34)cc2)c1	i
O=C(c1ccc(F)cc1)N1CC(=O)N2[C@H](C1)[C@@H](c1ccc(-c3ccccc3F)cc1)[C@@H]2CO	i
O=C(CC1CC1)N1CC(=O)N2[C@H](CO)[C@H](c3ccc(C#Cc4cccc(F)c4)cc3)[C@H]2C1	-3.9
COc1ccc2c3c([nH]c2c1)[C@@H](CO)N(S(C)(=O)=O)CC31CN(C(=O)c2ccccc2)C1	i
O=C(Nc1ccccc1F)N1CCCCN2[C@@H](CO)[C@@H](c3ccc(/C=C/c4ccccc4)cc3)[C@@H]2C1	i
C/C=C/c1ccc([C@H]2[C@@H](CO)N3CCCCN(C(=O)NC4CCCC4)C[C@H]23)cc1	i
O=C(c1cccnc1)N1CC(=O)N2[C@H](C1)[C@H](c1ccc(-c3cccnc3)cc1)[C@@H]2CO	i
O=S(=O)(Cc1ccccc1)N1CCCCN2[C@H](CO)[C@@H](c3ccc(-c4ccc(F)cc4)cc3)[C@@H]2C1	i
O=C(Nc1nccs1)[C@H]1[C@H](CO)[C@H]2Cn3c(cccc3=O)[C@@H]1N2C(=O)C1CC1	i
CNC[C@H]1OCc2cn(nn2)CCCC(=O)N([C@@H](C)CO)C[C@H]1C	i
COc1ccccc1CNC(=O)C[C@H]1C[C@H]2c3cc(NC(=O)C4CCC4)ccc3O[C@H]2[C@@H](CO)O1	i
O=C(C[C@@H]1C=C[C@@H](NS(=O)(=O)c2ccccc2)[C@H](CO)O1)NCCN1CCCCC1	i
COc1cccc(-c2ccc([C@H]3[C@@H](CO)N4C(=O)CN(C(=O)C5CCC5)C[C@@H]34)cc2)c1	-6.99
CN1CCCCN2[C@@H](CO)[C@H](c3ccc(-c4ccc(F)cc4)cc3)[C@@H]2C1	i
CN(C)CC#Cc1ccc([C@H]2[C@H](CO)N3C(=O)CN(C(=O)c4ccccc4)C[C@@H]23)cc1	i
SMILES	IDE exosite FP
COc1ccccc1NC(=O)C[C@H]1CC[C@H]2[C@@H](COc3ccc(NS(C)(=O)=O)cc3C(=O)N2C)O1	-6.1
O=C1CNC[C@H]2[C@H](c3ccc(-c4ccccc4F)cc3)[C@H](CO)N12	i
Cc1ccccc1S(=O)(=O)N1CCCCN2[C@H](CO)[C@@H](c3ccc(-c4cncnc4)cc3)[C@H]2C1	i
O=S(=O)(c1ccccc1)N1CCCCN2[C@H](CO)[C@H](c3ccc(C#Cc4ccccc4)cc3)[C@H]2C1	i
O=C(c1cnccn1)N1CC(=O)N2[C@H](C1)[C@@H](c1ccc(/C=C/c3ccccc3)cc1)[C@@H]2CO	i
C/C=C/c1ccc(C2[C@H]3CNC[C@@H]2N3Cc2cccc(C(F)(F)F)c2)cc1 (some centres not stated)	i
C[C@H]1CNC(=O)[C@H](Cc2ccc(C(F)(F)F)cc2)CCn2nncc2COC1	i
CCCNC(=O)N1[C@H](CO)[C@@H](c2ccccc2C2=CCCC2)[C@@H]1C#N	i
O=C(Cc1cccnc1)N1CC(=O)N2[C@@H](CO)[C@@H](c3ccc(C#CC4CC4)cc3)[C@@H]2C1	i
O=C(c1cccnc1)N1CC(=O)N2[C@H](C1)[C@@H](c1ccc(-c3ccc(F)cc3)cc1)[C@@H]2CO	i
COc1cccc(-c2ccc([C@@H]3[C@@H](CO)N4C(=O)CN(C(=O)c5cccnc5)C[C@@H]34)cc2)c1	-3.7
COCC(=O)N1CC[C@@H]2[C@@H](CO)N(C)c3ccc(-c4cccc(F)c4)cc3[C@@H]21	i
CCCC(=O)N1CC2(CCN(S(=O)(=O)CC)CC2)c2c(n(C)c3cc(OC)ccc23)[C@@H]1CO	i
O=C(Nc1cc(F)ccc1F)N1CCCCN2[C@H](C1)[C@H](c1ccc(-c3cncnc3)cc1)[C@@H]2CO	i
CO[C@@H]1CN(C)C(=O)c2cc(NC(=O)c3ccc(Oc4ccccc4)cc3)ccc2OC[C@@H](C)NC[C@@H]1C	-11
Cc1cccc(-c2ccc([C@H]3[C@@H](CO)N4CCCCN(C(=O)c5cccnc5)C[C@H]34)cc2)c1	-17
C[C@@H](O)C#Cc1ccc([C@@H]2[C@H](CO)N3CCCCN(C(=O)Nc4ccccc4)C[C@@H]23)cc1	i
CCC(=O)N1[C@H](CO)[C@H](c2ccc(C#CC3(O)CCCC3)cc2)[C@@H]1CNC(C)=O	i
O=C(NC1CCCC1)N1CCCCN2[C@H](C1)[C@@H](c1ccc(/C=C/c3ccccc3)cc1)[C@@H]2CO	-9.6
OC[C@H]1[C@@H](c2ccccc2)C2(CN(Cc3ccccc3F)C2)N1Cc1ccccc1F	i
CN1CCCCN2[C@@H](CO)[C@H](c3ccc(-c4ccccc4)cc3)[C@@H]2C1	i
C[C@@H]1CC(=O)N[C@@H](c2ccccc2)C/C=C\C[C@H](c2ccccc2)NC1=O	i
O=C(Cc1cccnc1)N1CC(=O)N2[C@H](CO)[C@@H](c3ccc(C#CC4CC4)cc3)[C@@H]2C1	i
C/C=C/c1ccc([C@@H]2[C@@H](CO)N(C(=O)NCCC)[C@@H]2CNC(=O)C2CC2)cc1	i
Cc1ccccc1-c1ccc(C2[C@@H]3CN(S(=O)(=O)c4ccccc4C)C[C@H]2N3)cc1 (some centres not stated)	-10.8!
SMILES	IDE exosite FP
COc1cccc(C#Cc2ccc([C@@H]3[C@H](C#N)N(C(=O)C4CCC4)[C@H]3CO)cc2)c1	i
O=C(C[C@@H]1CC[C@H]2[C@@H](COC[C@H](O)CN2C(=O)Nc2cc(Cl)cc(Cl)c2)O1)N1CCOCC1	i
Cc1cccc(-c2ccc([C@H]3[C@H]4CN(C(=O)NC(C)C)CCCCN4[C@H]3CO)cc2)c1	-14.4
CCCNC(=O)N1[C@H](C#N)[C@@H](c2ccccc2C2=CCCC2)[C@@H]1CO	i
CC(C)NC(=O)N1CCCCN2[C@H](CO)[C@H](c3ccc(C#Cc4ccccc4)cc3)[C@@H]2C1	-9.8
CCS(=O)(=O)N1CC(=O)N2[C@@H](CO)[C@H](c3ccc(C#CCC4CCCC4)cc3)[C@@H]2C1	i
Cc1ccccc1-c1ccc([C@H]2[C@H](CO)N3C(=O)CN(C(=O)c4ccc(F)cc4)C[C@@H]23)cc1	-16
COc1ccccc1-c1ccc([C@H]2[C@@H](CO)N3CCCCN(C(=O)CN4CCOCC4)C[C@H]23)cc1	i
